Screens deposited in PubChem by Sanford-Burnham Center for Chemical Genomics.
An excerpt weighted towards active compounds, which were near 28% of everything screened.
CYP2C9 act: human CYP2C9 activators, primary screen, biochemical, luminescence; Cytochrome P450 2C9 (Homo sapiens), P11712; recombinant CYP2C9, luciferin-H conversion; active compounds read high; factor 1 = untreated enzyme, 0 = blocked; activation factor at 5 µM; 1.4% of 96,000 active;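 active means activation factor of 2 or more for CYP2C9 at a 5 µM dose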;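 further: 0 = sulfaphenazole-blocked wells and 1 = vehicle-only wells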
Target sequence (P11712 whole entry, looked up): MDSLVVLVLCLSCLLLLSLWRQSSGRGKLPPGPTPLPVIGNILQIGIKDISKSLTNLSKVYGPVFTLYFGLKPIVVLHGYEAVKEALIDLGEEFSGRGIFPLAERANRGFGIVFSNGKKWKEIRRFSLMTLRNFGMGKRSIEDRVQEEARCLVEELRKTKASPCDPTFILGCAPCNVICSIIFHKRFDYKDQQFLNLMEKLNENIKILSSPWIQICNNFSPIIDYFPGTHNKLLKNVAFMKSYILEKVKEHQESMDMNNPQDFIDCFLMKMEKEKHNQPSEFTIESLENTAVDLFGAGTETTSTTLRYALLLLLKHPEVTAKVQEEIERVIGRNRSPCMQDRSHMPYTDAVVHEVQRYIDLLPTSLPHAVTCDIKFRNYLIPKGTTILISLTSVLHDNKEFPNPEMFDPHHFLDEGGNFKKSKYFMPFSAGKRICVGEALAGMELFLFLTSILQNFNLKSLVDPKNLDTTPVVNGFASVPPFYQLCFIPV
CYP2C19 inh: blockers of cytochrome P450 2C19 activity – biochemical, luminescence, ADME assay, primary screen | P33261 | CYP2C19 Supersomes, luciferin-H EGE luminescence, 30 min | inhibition, % at 5 µM | 21% of 96,000 active | AID 778, 2007;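 active means CYP2C19 inhibition above a set limit at 5 µM in the primary screen, cut at about 50% in these data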;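 further: plate controls were negative control wells for no effect and 2.5 mM tranylcypromine positive control for full effect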
CYP2C9 inhib: blockers of cytochrome P450 2C9 activity – biochemical, luminescence, ADME assay, primary screen; inhibition, % at 5 µM; P11712; CYP2C9 Supersomes, luciferin-H conversion; 20% of 96,000 active;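 active means blocking of liver enzyme CYP2C9 beyond about 50% at 5 µM, limit read from the data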
PTK2B oligo ant: antagonists of Pyk2 self-association, primary screen, Q293 cells, FERM NanoBiT luminescence, HTS. z-score (the deposit names both 25 µM and 10 µM). active compounds read low. Protein-tyrosine kinase 2-beta (Homo sapiens), Q14289. 0.83% of 99,000 active;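 active means Z-score of -3 or lower, scaled per plate to the spread of control and sample wells; inactive means z-score above -3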;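 further: negative z-score means lost luminescence so less FERM oligomerization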
CYP2C19 act: human CYP2C19 activators, primary screen, biochemical, luminescence; recombinant CYP2C19, luciferin-H EGE luminescence; active compounds read high; 0 = fully inhibited enzyme, 1 = untreated enzyme; activation factor at 5 µM; 96,000 tested, under 10 active;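 active means activation factor of at least 2 at 5 µM in the primary screen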;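 further: 0 = wells with 2.5 mM tranylcypromine and 1 = vehicle-only wells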
* = called active by the depositor; . = no result shown.

SMILES	CYP2C9 act	CYP2C19 inh	CYP2C9 inhib	PTK2B oligo ant	CYP2C19 act
O=C(c1cccn2c(=O)c3cc4ccccc4cc3nc12)N1CCN(c2ccccc2)CC1	0.7	30	30	.	0.7
Cc1ccccc1NC(=O)c1cccc(S(=O)(=O)Oc2ccc([N+](=O)[O-])cc2)c1	0.6	80*	39	0.08	0.2
c1ccc(CC2CCN(c3nnnn3-c3ccccc3)CC2)cc1	0.5	63*	54*	-1.4	0.4
COc1cc(NS(=O)(=O)c2ccc(Br)cc2)c(OC)cc1NC(=O)c1ccco1	0	98*	100*	-1.1	0
COc1ccc2c(c1)CCc1sc(NC(=O)c3ccco3)nc1-2	0	94*	99*	.	0.1
CN(C)c1nc(OCCNC(=O)Nc2ccccc2)nc(N2CCOCC2)n1	0.2	53*	80*	0.56	0.5
CC(=O)OC1C(OC(C)=O)N(C(C)=O)C(=O)N1C(C)=O (stereo not drawn)	1.1	14	-8	0.22	0.9
CN(C)CCCNc1cn[nH]c(=O)c1Cl	0.9	-4	5	0.24	1
COC(=O)C1=C(C(C)=O)C(c2ccc(C(=O)OC)cc2)n2nnnc2N1 (stereo not drawn)	0.2	12	83*	-0.43	0.9
Cc1cccc(CSc2nc3c(cc2C#N)CCC3)c1	.	.	.	-0.94	.
COc1ccc(C2CC(c3cccc(C)c3)n3nc(N)nc3N2)cc1 (stereo not drawn)	1	17	-1	.	0.8
Cn1c(=O)[nH]c(=O)c2c1nc(N1CCNCC1)n2CCOc1ccccc1	.	.	.	-0.1	.
COC(=O)c1sc(S(=O)(=O)Nc2ccc3cn[nH]c3c2)c(C(=O)OC)c1C	0.1	52*	92*	-0.44	0.5
CCSc1nc(-c2ccccc2)c(C#N)c(=O)[nH]1	0.7	3	29	-0.06	1
CCn1c2ccccc2c2cc(NC(=O)c3cc(OC)c(OC)c(OC)c3)ccc21	0.6	49	36	-2.3	0.5
CCCOc1ccccc1Nc1nnc(C)c(=O)[nH]1	1.1	-6	-9	-0.16	1.1
CCOC(=O)CC(N)c1ccc(OC)cc1 (stereo not drawn)	1	6	-1	-0.2	0.9
CN(CC(=O)Nc1sccc1C#N)Cc1ccccc1	.	.	.	0.69	.
CC1=Nc2ccccc2N=C(NC(=O)CSc2nnnn2-c2ccccc2)C1c1ccccc1 (stereo not drawn)	0.1	79*	95*	-1.4	0.2
CCC1CCCCN1C(=O)Cn1c(=O)n(CCC(=O)NCc2ccco2)c(=O)c2sccc21 (stereo not drawn)	0.5	5	45	1.1	1
CCc1cccc(CC)c1NC(=O)C1SC(=Nc2ccccc2C)C(c2nc3ccccc3s2)=C1N (stereo not drawn)	1	-12	-2	0.58	1.1
CCn1c(COc2ccc(C)cc2)nnc1SCC(=O)Nc1cc(OC)ccc1OC	0.5	90*	48	-0.38	0.1
CC(NC(=O)C1CCCN1S(=O)(=O)c1cccc2cccnc12)c1ccccc1 (stereo not drawn)	1.8	36	-85	.	0.6
Cn1nnnc1SCC(=O)Nc1ccccc1C(=O)NCc1ccccc1	0.9	-17	7	0.39	1.2
COc1ccc(Nc2nnc(SCc3cc([N+](=O)[O-])cc4c3OCOC4)s2)cc1	0.1	37	94*	-0.2	0.6
SMILES	CYP2C9 act	CYP2C19 inh	CYP2C9 inhib	PTK2B oligo ant	CYP2C19 act
O=C(COc1ccc2ccccc2c1)Nc1ccc(S(=O)(=O)N2CCCCCC2)cc1	.	.	.	1.1	.
CN(C)CCNC(=O)Cn1nc(C(F)F)cc1C1CC1	1	-1	-1	-0.12	1
COc1ccc(N2CCN(CC(=O)Nc3nnc(-c4ccccc4)s3)CC2)cc1	.	.	.	0.67	.
O=C1COc2ccc3ccccc3c2CN1	1	5	-4	1.7	0.9
Cc1onc(-c2c(F)cccc2Cl)c1C(=O)Nc1ccc(S(=O)(=O)Nc2ncccn2)cc1	1.1	-15	-12	1.3	1.1
N#Cc1cccc(NC(=O)CSc2ccccc2)c1	0.8	34	24	1.8	0.7
COC(=O)c1cc2sc(Cl)cc2n1CC(=O)NCCC(C)C	1.1	16	-7	0.26	0.8
Cc1ccc(S(=O)(=O)N(Cc2cc3cc4c(cc3[nH]c2=O)OCCO4)CC2CCCO2)cc1 (stereo not drawn)	0.8	21	24	0.24	0.8
CCOC(=O)CSc1nnc(CSc2nc3sc4c(c3c(=O)[nH]2)CCC4)n1-c1ccccc1	0.4	27	57*	-1.1	0.7
CS(=O)(=O)c1ccc(Cl)c(NC(=O)c2ccc3ccccc3c2)c1	.	.	.	-0.18	.
CC(=O)Nc1ccccc1N(C)S(=O)(=O)c1ccc(C)cc1	0.6	28	38	0.62	0.7
CCOc1cc(CNc2ccc(OC)cc2)cc(Br)c1OCC(=O)NC(C)(C)C	0.4	52*	59*	-1.6	0.5
CC1Cc2ccccc2N1C(=O)CSc1nnc(-c2ccccc2)c(-c2ccccc2)n1 (stereo not drawn)	0	85*	100*	-1.4	0.2
Cc1cccc(N2CCN(C(=O)c3cccc(N4C(=O)C5CC=CC(C)C5C4=O)c3)CC2)c1C (stereo not drawn)	0.4	28	59*	1.1	0.7
COc1cnn(-c2ccc(C)cc2)c(=O)c1SCc1ccccc1	0.9	25	12	-0.58	0.7
C/C(=C\C(=O)c1cccnc1)Nc1ccc(O)cc1	1	18	3	-0.7	0.8
CCSc1ncc(Cl)c(C(=O)Nc2ccc(S(=O)(=O)Nc3onc(C)c3C)cc2)n1	0.4	-4	58*	3.4	1
CCOc1ccc(N(CC(=O)Nc2ccc(C)cc2)S(=O)(=O)c2c(C)noc2C)cc1	0.8	-10	18	.	1.1
CCOC(=O)N1CCN(c2nc3ccccc3nc2C(C#N)C(=O)NCCc2ccccc2)CC1 (stereo not drawn)	0.3	65*	73*	1.1	0.3
O=C(C(Cc1ccccc1)n1cccc1)N1CCN(c2cccc(Cl)c2)CC1 (stereo not drawn)	0.3	82*	70*	.	0.2
O=C1CCn2nc(-c3ccc(Cl)cc3)cc2N1	0.9	-5	8	.	1
O=C(Nc1ccccc1)Nc1ccc(C(=O)N2CCOCC2)cc1	0.9	44	13	-0.54	0.6
CCOC(=O)C1=C(C)C(c2ccccc2)NC(=S)N1 (stereo not drawn)	0.8	63*	24	0.48	0.4
Cc1ccc(S(=O)(=O)c2c(N)n(CC3CCOC3)c3nc4ccccc4nc23)cc1 (stereo not drawn)	0.2	86*	82*	1.2	0.1
O=C1N/C(=N/N=C/c2ccccc2)SC1(c1ccccc1)c1ccccc1	0.1	20	94*	0.53	0.8
Cc1[nH]c2ccccc2c1[C@H]1[C@@H](CC#N)C1(C)C	0.7	48	28	-0.19	0.5
